Results taken from PubChem BioAssay (Tox21).
“And” between values parts separate entries of the source, which are not always exact repeats. Equal entries are not always repeated. Records with an inconclusive call do not appear. The source holds several records for some structures; these can differ, active in one and inactive in another. The source made the active and inactive calls. Calls follow the shape of the full dose curve.

biological target: Muscarinic acetylcholine receptor M1 (Homo sapiens) (UniProt P11229); assay: Cholinergic receptor muscarinic 1 (CHRM1) small molecule antagonists, cell-based qHTS assay (AID 1963588); conditions: CHRM1-CHO antagonist mode, calcium flux fluorescence; series mostly up to 61.5 µM; activity, negative = inhibition: at the top concentration; also: nearly all actives have a fitted effect of over 40% in size; also: potency is read from the fitted curve at half-maximal effect
Sequence (P11229 whole entry, looked up): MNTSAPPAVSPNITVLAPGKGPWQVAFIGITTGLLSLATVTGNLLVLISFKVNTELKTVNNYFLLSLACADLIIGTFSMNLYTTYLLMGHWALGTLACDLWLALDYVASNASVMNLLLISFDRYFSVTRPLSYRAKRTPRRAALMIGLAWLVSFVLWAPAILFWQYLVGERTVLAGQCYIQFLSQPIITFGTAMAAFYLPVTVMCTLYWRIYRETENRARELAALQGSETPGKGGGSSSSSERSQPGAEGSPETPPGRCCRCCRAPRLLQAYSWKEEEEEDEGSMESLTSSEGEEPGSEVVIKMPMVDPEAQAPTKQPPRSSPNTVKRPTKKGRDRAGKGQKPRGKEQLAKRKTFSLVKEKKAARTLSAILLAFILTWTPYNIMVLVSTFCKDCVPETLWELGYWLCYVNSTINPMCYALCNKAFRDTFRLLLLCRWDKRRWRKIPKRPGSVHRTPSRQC
How it was run: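 Compounds were tested at 15 concentrations in three independent runs. Dye-loaded CHRM1-CHO cells were exposed 5 min at room temperature before stimulation by acetylcholine added at 50nM. Intracellular calcium was read kinetically on FDSS for 3 min.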
% is scaled to controls: 0 for no effect and ±100 for the full control effect.

Row | Structure (SMILES) | activity, negative = inhibition | Potency
1 | Nc1c(NC/C=C\COc2cc(CN3CCCCC3)ccn2)c(=O)c1=O | -18.5% [at 12.6 µM] (inactive) | 
2 | O=S(=O)(O)c1ccc2cc(O)c(S(=O)(=O)O)cc2c1 | -11.1% (inactive) | 
3 | COCCOCCOCCOCCOC | -4.2% (inactive) | 
4 | COCCOCCOCCOCCOCCO | -5.92% (inactive) | 
5 | CCCO | 17.8% (inactive) | 
6 | CC[N+](C)(C)c1cccc(O)c1 | -11.5% [at 28.3 µM] (inactive) | 
7 | CCCCCCCN | 3.96% (inactive) | 
8 | CS(C)(=O)=O | 9.91% (inactive) | 
9 | O=c1[nH]c(=O)c2cn[nH]c2[nH]1 | 17.7% (inactive) | 
10 | CCC(COC(=O)CCS)(COC(=O)CCS)COC(=O)CCS | 4.96% (inactive) | 
11 | CC(C)N=C(N)/N=C(\N)Nc1ccc(Cl)cc1 |  | 729 nM (active)
12 | CCCCCCCC(=O)N(C)C | 15% (inactive) | 
13 | CCCCC(C)C(=O)O (stereo not drawn) | -6.41% (inactive) | 
14 | CCO[Si](CCCN=C=O)(OCC)OCC | 4.2% (inactive) | 
15 | CCCCCCCCO[C@@H]1O[C@H](CO)[C@@H](O)[C@H](O)[C@H]1O | 0.59% (inactive) | 
16 | Cc1ccc(N=Nc2c(O)ccc3ccccc23)c(C)c1 | -8.39% [at 28.3 µM] (inactive) | 
17 | CCCOCCO |  | inactive and 12.5 nM (active)
18 | Cc1cc(N)n(-c2ccccc2)n1 | 5.47% (inactive) | 

Row | Structure (SMILES) | activity, negative = inhibition | Potency
19 | O=C1OC(=O)c2ccccc21 | 0.191% (inactive) | 
20 | OC[C@H]1O[C@H](O[C@H]2O[C@H](CO)[C@@H](O)[C@H](O)[C@H]2O)[C@H](O)[C@@H](O)[C@@H]1O | 2.86% (inactive) | 
21 | CCSC(=O)N(CC)CC | 5.2% (inactive) | 
22 | CCCCC(=O)N(C)C | 1.44% (inactive) | 
23 | CC(=O)NC(Cc1ccccc1)C(=O)O (stereo not drawn) | -2.32% [at 28.3 µM] (inactive) | 
24 | C=C(C)C(=O)NCCC[N+](C)(C)C | 18.9% (inactive) | 
25 | CCCC(C)CCC(C)=O (stereo not drawn) | -2.31% (inactive) | 
26 | C/C=C/C(=O)C1=C(C)C=CCC1(C)C | 14.8% (inactive) | 
27 | NS(=O)(=O)c1ccccc1OC(F)(F)F | 17.1% (inactive) | 
28 | CC(=O)Oc1ccccc1C(=O)Nc1ncc([N+](=O)[O-])s1 |  | inactive
29 | C1CN(CCOCCN2CCOCC2)CCO1 | -9.59% (inactive) | 
30 | CC(=O)CC/C=C(\C)CC/C=C(\C)CC/C=C(\C)CCC=C(C)C | -4.18% [at 28.3 µM] (inactive) | 
31 | C=CCOCC(O)CO (stereo not drawn) | 1.03% (inactive) | 
32 | CC(CCC(=O)O)C(=O)O (stereo not drawn) | 16.1% (inactive) | 
33 | CCOC(C)(C)C | 13.6% (inactive) | 
34 | O=Cc1cccc([N+](=O)[O-])c1 | -6.66% (inactive) | 
35 | CC(C)CC(O)Cc1ccccc1 (stereo not drawn) | -6.15% (inactive) | 

biological target: Muscarinic acetylcholine receptor M1 (Homo sapiens) (UniProt P11229); assay: Cholinergic receptor muscarinic 1 (CHRM1) small molecule agonists, cell-based qHTS assay (AID 1963589); conditions: CHRM1-CHO cells, agonist mode, calcium flux fluorescence; series mostly up to 76.8 µM; activation: at the top concentration; also: nearly all actives have a fitted effect of over 35% in size
How it was run: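 Fluorescent calcium dye reports M1 activation in stably transfected CHO cells. Compounds, 15 concentrations, added after 1 h dye loading at 37 C; kinetic reading at 1 sec intervals.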

Row | Structure (SMILES) | activation | Potency
36 | Nc1c(NC/C=C\COc2cc(CN3CCCCC3)ccn2)c(=O)c1=O | -0.0227% [at 15.8 µM] (inactive) | 
37 | COCCOCCOCCOCCOC | 0.359% (inactive) | 
38 | COCCOCCOCCOCCOCCO | -0.154% (inactive) | 
39 | CCCO | -0.201% (inactive) | 
40 | O=[N+]([O-])c1ccc(Oc2ccc([N+](=O)[O-])cc2)cc1 | -1.69% (inactive) | 
41 | CC[N+](C)(C)c1cccc(O)c1 | 0.147% [at 35.3 µM] (inactive) | 
42 | CCCCCCCN | 0.394% (inactive) | 
43 | CS(C)(=O)=O | -0.278% (inactive) | 
44 | O=c1[nH]c(=O)c2cn[nH]c2[nH]1 | -0.0165% (inactive) | 
45 | CCC(COC(=O)CCS)(COC(=O)CCS)COC(=O)CCS | 0.282% (inactive) | 
46 | CC(C)N=C(N)/N=C(\N)Nc1ccc(Cl)cc1 | -0.883% [at 35.3 µM] (inactive) | 
47 | CCCCCCCC(=O)N(C)C | -0.331% (inactive) | 
48 | CCCCC(C)C(=O)O (stereo not drawn) | -0.943% (inactive) | 
49 | CCO[Si](CCCN=C=O)(OCC)OCC | 0.528% (inactive) | 
50 | CCCCCCCCO[C@@H]1O[C@H](CO)[C@@H](O)[C@H](O)[C@H]1O | -0.54% (inactive) | 
51 | Cc1ccc(N=Nc2c(O)ccc3ccccc23)c(C)c1 | -0.85% [at 35.3 µM] (inactive) | 
52 | COc1ccc(N=[N+]([O-])c2ccc(OC)cc2)cc1 | 0.0269% (inactive) | 
53 | Cc1cc(N)n(-c2ccccc2)n1 | 4.03% (inactive) | 

Row | Structure (SMILES) | activation | Potency
54 | O=C1OC(=O)c2ccccc21 | 0.93% (inactive) | 
55 | OC[C@H]1O[C@H](O[C@H]2O[C@H](CO)[C@@H](O)[C@H](O)[C@H]2O)[C@H](O)[C@@H](O)[C@@H]1O | -0.0941% (inactive) | 
56 | CCSC(=O)N(CC)CC | 0.594% (inactive) | 
57 | CC(=O)NC(Cc1ccccc1)C(=O)O (stereo not drawn) | -0.108% [at 35.3 µM] (inactive) | 
58 | C=C(C)C(=O)NCCC[N+](C)(C)C | 1.62% (inactive) | 
59 | CCCC(C)CCC(C)=O (stereo not drawn) | -0.205% (inactive) | 
60 | C/C=C/C(=O)C1=C(C)C=CCC1(C)C | 0.139% (inactive) | 
61 | NS(=O)(=O)c1ccccc1OC(F)(F)F | 0.454% (inactive) | 
62 | CC(=O)Oc1ccccc1C(=O)Nc1ncc([N+](=O)[O-])s1 |  | inactive
63 | C1CN(CCOCCN2CCOCC2)CCO1 | 13.4% (inactive) | 
64 | CC(=O)CC/C=C(\C)CC/C=C(\C)CC/C=C(\C)CCC=C(C)C | -0.458% [at 35.3 µM] (inactive) | 
65 | C=CCOCC(O)CO (stereo not drawn) | -0.0795% (inactive) | 
66 | CC(CCC(=O)O)C(=O)O (stereo not drawn) | -0.517% (inactive) | 
67 | CCOC(C)(C)C | 0.286% (inactive) | 
68 | O=Cc1cccc([N+](=O)[O-])c1 | -0.21% (inactive) | 
69 | CC(C)CC(O)Cc1ccccc1 (stereo not drawn) | -0.781% (inactive) | 
70 | CC(=O)OCCN(CCOC(C)=O)c1ccc(N=Nc2ccc([N+](=O)[O-])cc2C#N)cc1 | -1% (inactive) | 

test system: not listed separately; assay: cAMP Responsive Elements (CRE) small molecule agonists, cell-based qHTS assay (AID 1963590); conditions: CRE-bla HEK293T, beta-lactamase FRET ratio, 3 h; series mostly up to 92.4 µM; activation: at the top concentration
How it was run: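 Compound exposure lasted 3 h at 37 C/5% CO2 in CRE-bla HEK 293T cells grown in assay medium with 10% dialyzed FBS and 25 mM HEPES. Reporter signal came from LiveBLAzer B/G FRET substrate, 2 h, room temperature.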

Row | Structure (SMILES) | activation | Potency
71 | Nc1c(NC/C=C\COc2cc(CN3CCCCC3)ccn2)c(=O)c1=O | 0.666% [at 19 µM] (inactive) | 
72 | O=S(=O)(O)c1ccc2cc(O)c(S(=O)(=O)O)cc2c1 | -0.778% (inactive) | 
73 | COCCOCCOCCOCCOC | -0.417% (inactive) | 
74 | COCCOCCOCCOCCOCCO | 1.15% (inactive) | 
75 | CCCO | 0.0725% (inactive) | 
76 | O=[N+]([O-])c1ccc(Oc2ccc([N+](=O)[O-])cc2)cc1 | 1.72% (inactive) | 
77 | CC[N+](C)(C)c1cccc(O)c1 | -0.0058% [at 42.5 µM] (inactive) | 
78 | CCCCCCCN | 0.0886% (inactive) | 
79 | O=c1[nH]c(=O)c2cn[nH]c2[nH]1 | -2.02% (inactive) | 
80 | CCC(COC(=O)CCS)(COC(=O)CCS)COC(=O)CCS | 6.4% (inactive) | 
81 | CCCCC(C)C(=O)O (stereo not drawn) | 0.109% (inactive) | 
82 | CCO[Si](CCCN=C=O)(OCC)OCC | -0.0923% (inactive) | 
83 | CCCCCCCCO[C@@H]1O[C@H](CO)[C@@H](O)[C@H](O)[C@H]1O | 0.412% (inactive) | 
84 | Cc1ccc(N=Nc2c(O)ccc3ccccc23)c(C)c1 | -2.03% [at 42.5 µM] (inactive) | 
85 | CCCOCCO |  | inactive
86 | COc1ccc(N=[N+]([O-])c2ccc(OC)cc2)cc1 | 0.617% (inactive) | 
87 | Cc1cc(N)n(-c2ccccc2)n1 | 1.32% (inactive) | 

Row | Structure (SMILES) | activation | Potency
88 | O=C1OC(=O)c2ccccc21 | 1.24% (inactive) | 
89 | OC[C@H]1O[C@H](O[C@H]2O[C@H](CO)[C@@H](O)[C@H](O)[C@H]2O)[C@H](O)[C@@H](O)[C@@H]1O | -0.145% (inactive) | 
90 | CCSC(=O)N(CC)CC | -0.057% (inactive) | 
91 | CCCCC(=O)N(C)C | -0.887% (inactive) | 
92 | CC(=O)NC(Cc1ccccc1)C(=O)O (stereo not drawn) | 0.82% [at 42.5 µM] (inactive) | 
93 | C=C(C)C(=O)NCCC[N+](C)(C)C | 0.224% (inactive) | 
94 | CCCC(C)CCC(C)=O (stereo not drawn) | 0.513% (inactive) | 
95 | C/C=C/C(=O)C1=C(C)C=CCC1(C)C | 0.38% (inactive) | 
96 | NS(=O)(=O)c1ccccc1OC(F)(F)F | -0.0285% (inactive) | 
97 | C1CN(CCOCCN2CCOCC2)CCO1 | 0.0066% (inactive) | 
98 | CC(=O)CC/C=C(\C)CC/C=C(\C)CC/C=C(\C)CCC=C(C)C | -0.149% [at 42.5 µM] (inactive) | 
99 | C=CCOCC(O)CO (stereo not drawn) | -0.705% (inactive) | 
100 | CC(CCC(=O)O)C(=O)O (stereo not drawn) | 0.489% (inactive) | 
101 | O=Cc1cccc([N+](=O)[O-])c1 | -0.572% (inactive) | 
102 | CC(C)CC(O)Cc1ccccc1 (stereo not drawn) | -0.139% (inactive) | 
103 | CC(=O)OCCN(CCOC(C)=O)c1ccc(N=Nc2ccc([N+](=O)[O-])cc2C#N)cc1 | 1.92% (inactive) | 
